The results in this text go back to PubChem BioAssay AID435019 (Southern Research Specialized Biocontainment Screening …, 2010).

Screen size: about 2,300 compounds; about 1,200 (52%) were called active. The rule behind the calls is not given here. So high a share suggests a set chosen from earlier hits. Some of the results follow. Results with a measured potency or affinity are listed apart.

The experiment is described as follows: mammalian cell cytotoxicity, dose response, cytotoxicity control for M. tuberculosis inhibitor project (AID 435019).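 Note: lower values mean fewer viable cells so more cytotoxicity.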 Conditions: cytotoxicity counter-screen; series mostly up to 40 µM. A general note: A counterscreen serves to expose hits that act by an unwanted route or on another target.
As to `CCOC(=O)c1ccc(N=Cc2nc3ccccc3n2C)cc1`, the outcome was inactive.

In the case of `CCOc1cc(/C=N/Nc2nc(Nc3ccccc3)nc(N3CCCCC3)n2)ccc1OCC(=O)O`, the call was inactive.

`COC(=O)[C@@H](NC(=O)c1cc(COc2cncc(Cl)c2)on1)c1ccccc1`: the compound was called inactive.

For `O=C(N/N=C\c1ccc[nH]1)c1cncc(Br)c1`, the outcome was inactive.

With `O=C(O)C1CC=CCC1C(=O)NNc1ccccc1` (stereo unspecified), the outcome was inactive.

Regarding `O=c1oc2ccccc2c(Nc2ccccc2O)c1[N+](=O)[O-]`, the compound was classed as inactive.

With `COc1ccc(NC(=O)C2C3C=CC(O3)C2C(=O)NCc2cccnc2)cc1` (stereo unspecified), the compound was classed as inactive.

For `CCCC(O)(CCC)C(=O)NNc1ccc(C)cc1`, the compound was called inactive.

For `CCc1nnc(NC(=O)CN2CCN(c3nc(-c4ccccc4)cs3)CC2)s1`, the result was inactive.

Regarding `c1ccc2nc(-c3ccc(-n4ccnc4)cc3)ccc2c1`, the result was inactive.

Consider `CCOC(=O)c1c(-c2ccc(OC)cc2)csc1NC(=O)CNCc1ccco1`, for which the call was inactive.

For the compound `CCCCOc1ccc(C(=O)Oc2ccc(C)nc2)cc1`, the outcome was inactive.

Regarding `O=c1[nH][nH]cc1C=Nc1ccc(Oc2ccccc2)cc1`, the compound was called inactive.

On to `CN(c1ccccc1)S(=O)(=O)c1cccc(C(=O)NCc2ccccc2CN2CCCC2)c1`, for which the call was inactive.

On to `CN1C(=O)N(C)c2ccc(C=O)c3cccc1c23`, for which the result was inactive.

In the case of `COc1cc2[nH]c(Cl)c([N+](=O)[O-])c2cc1OC`, the compound was classed as inactive.

As for `Cc1ccc(C)c(NC(CC(=O)c2ccccc2)C(=O)OCC(=O)c2cccs2)c1` (stereo unspecified), the compound was classed as inactive.

`CCOc1ccc(NCc2cccn2-c2nnc(N3CCC(C(=O)NCCCN4C(C)CCCC4C)CC3)s2)cc1` (stereo unspecified): the call was inactive.

With `O=C(CSc1nnc(-c2cccs2)o1)NCC1CN(Cc2ccccc2)CCO1` (stereo unspecified), the result was inactive.

`Nc1cc(=O)[nH]c(SCc2csc(-c3ccccc3)n2)n1`: the call was inactive.

Turning to `CCCOc1cccc(C(=O)NC(=S)Nc2ccc(N3CCN(C)CC3)cc2)c1`, the call was inactive.

`CCOC(=O)c1cc(-c2ccc(N3CCOCC3)cc2)nn1-c1ccccc1`: the compound was called inactive.

As to `CCOC(=O)CNC(=O)C(Cc1ccccc1)NC(=O)OCc1ccccc1` (stereo unspecified), the call was inactive.

Turning to `COc1ccc(-c2cc(C3CCN(C(=O)OC(C)(C)C)CC3)[nH]n2)cc1`, the compound was called inactive.

Consider `CCCCCc1ccc(-c2cn(Cc3cccc(OC)c3)nn2)cc1`, for which the compound was classed as inactive.

For the compound `COc1ccc(C(=O)OCCNC(=O)c2c(Cl)nc3ccccn23)cc1`, the outcome was inactive.

In the case of `CCOC(=O)c1sc2nc3n(c(=O)c2c1C)CCC(C)CC3` (stereo unspecified), the result was inactive.

With `CC(OC(=O)c1cc(Cl)ccc1[N+](=O)[O-])C(=O)NC(C)c1ccc(F)cc1` (stereo unspecified), the call was inactive.

Consider `COc1ccccc1NC(=O)C(C)OC(=O)/C=C/c1ccc2ccccc2n1` (stereo unspecified), for which the call was inactive.

Turning to `Cn1c(=O)c2cc(NCc3ccccc3)nnc2n(C)c1=O`, the result was inactive.

Consider `Cn1c(=O)n(Cc2ccccc2)c(=O)c2c1nc1n2CCCN1C1CCCCC1`, for which the outcome was inactive.

With `Cc1nn(-c2ccccn2)c2c1-c1nc(N3CCOCC3)ncc1CC2`, the compound was called inactive.

In the case of `CCOC(=O)CSc1ncc(OC)c(Sc2ccc(OC)cc2)n1`, the compound was called inactive.

As to `Cc1ccc(-c2c[n+](CC(=O)N3c4ccccc4Sc4ccccc43)c3n2CCC3)cc1`, the compound was classed as inactive.

For `C=CCN1CC[C@]23c4c5ccc(O)c4O[C@H]2/C(=N/NC(=O)c2ccccc2)CC[C@@]3(O)[C@H]1C5`, the compound was classed as inactive.

For `CCOC(=O)c1sc2ncnc(NCC(c3cccs3)N(C)C)c2c1C` (stereo unspecified), the compound was classed as inactive.

In the case of `Cc1c(Cl)c([N+](=O)[O-])nn1Cc1ccc(C(=O)N/N=C\c2cccc(Br)c2)o1`, the compound was called inactive.

For `Cc1cc(C(=O)N/N=C/c2ccc(-c3ccc([N+](=O)[O-])cc3Cl)o2)n[nH]1`, the result was inactive.

Take `CCn1c(SCC(=O)Nc2ccc3c(c2)oc2ccccc23)nnc1-c1ccc(N)cc1`: the call was inactive.

Take `CCSCc1nnc(SCC(=O)Nc2cccc(SC)c2)n1C`: the compound was classed as inactive.

Regarding `Clc1cc(Cl)cc(Nc2ncn[nH]2)c1`, the compound was classed as inactive.

With `C/C(CC(=O)Nc1ccc(C)c(Cl)c1)=N\NC(=O)Cc1cnc(N)s1`, the compound was classed as inactive.

As for `COc1ccc(C(C)=O)cc1COC(=O)c1ccc2ccccc2n1`, the compound was classed as inactive.

As to `Cc1ccc(C)c(NNC(N)=S)c1`, the compound was called inactive.

Turning to `COc1ccc(CCNc2cc(-c3ccccc3)nc3ncnn23)cc1`, the compound was called inactive.

On to `O=c1c2c(nc3nc(NCc4ccc(Cl)cc4)[nH]n13)CCC2`, for which the compound was called inactive.

For the compound `COC(=O)CCCCC1SCC(NC(=O)c2ccccc2)C1=O` (stereo unspecified), the call was inactive.

Take `N#Cc1ccc(CN2CCN(CC(=O)NCCc3ccc(Cl)cc3Cl)CC2)cc1`: the call was inactive.

As to `COc1ccc(SN=C2C(C)=CC(=O)C=C2C)cc1`, the compound was called inactive.

Take `COC(=O)C1C(O)C(C)C(O)C(C)/C=C\C=C(/C)C(=O)Nc2c(C)c(OC(C)=O)c3c(c2O)C(=O)C(C)=C2OCOC(=C23)/C(C)=C/C(C)(O)C(O)C(C)C1O` (stereo unspecified): the result was inactive.

As to `CCc1ccc(/C(C)=N/Nc2cc(Cl)nc(C)n2)cc1`, the outcome was inactive.

For the compound `C/C(=N/Nc1ccnc2cc(Cl)ccc12)c1ccc(O)cc1`, the call was inactive.

`Cc1ccc2c(c1)nnn2C1CCN(CC(=O)N2CCN(c3ccc(F)cc3)CC2)CC1`: the outcome was inactive.

`C/C(O)=C\c1nc2ccccc2oc1=O`: the call was inactive.

Regarding `c1ccc(CCN2CN=C(Nc3nc4ccccc4o3)NC2)cc1`, the call was inactive.

As to `CN1CCC(=NNC(=O)C(=O)Nc2ccccc2F)CC1`, the compound was classed as inactive.

For `O=C(CCN1C(=O)/C(=C/c2ccccc2)SC1=S)Nc1ccccn1`, the outcome was inactive.

As for `O=C(COC(=O)C1=COCCO1)Nc1cccc(Oc2ccccc2)c1`, the outcome was inactive.

For the compound `CCOc1ccc2nc(/N=C/c3nc(-c4ccccc4)oc3O)sc2c1`, the compound was called inactive.

As to `Cc1ccc(-c2nnc(C)c(N3CCCC3)n2)cc1`, the call was inactive.

Take `O=C(c1cc2ccccc2o1)N1CCN(S(=O)(=O)c2ccc(Cl)s2)CC1`: the compound was called inactive.
